Assay results taken from PubChem BioAssay AID1845 (The Scripps Research Institute Molecular Screening Center, 2009).
The campaign covered roughly 290,000 compounds. About 490 (0.17%) were called active. This is one part of a sample in which actives are shown more often than they occur. Unmarked numbers belong to inactive results. Rule as the data show it: active = inhibition above about 37%; inactive = the rest.

Experiment: DNA intercalator displacement agents – biochemical, FID fluorescence, artefact control for HCV NS3 helicase inhibitor project, primary screen (AID 1845);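 also: 0% = vehicle and 100% = reference compound; higher means more ethidium bromide displaced from hairpin DNA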
Conditions: DNA fluorescent intercalator displacement, at 7.9 µM, stronger effect = higher value

Q: Which inhibition does the source give for CCOC(=O)C1(CCc2ccccc2)CCN(Cc2ccco2)CC1 here?
A: 5.09%

Q: With Cn1c(C(=O)N2CCC(C(=O)N3CCC4(CC3)OCCO4)CC2)cc2sccc21 as the compound, how does the inhibition read?
A: -30.4%

Q: For O=C(Cc1ccc(Cl)cc1)NCCN1CCN(C(=O)Cc2ccc(Cl)cc2)CC1, which inhibition is on record?
A: -26%

Q: For Cc1nc2ccc(N3CCN(C)CC3)cc2nc1C, which inhibition is on record?
A: 7.94%

Q: Which inhibition does the source give for COc1cccc(-c2nc3ccc(N4CCN(C)CC4)cc3[nH]2)c1 here?
A: 40.7% (active)

Q: For CCOC(=O)C1(Cc2ccc(Cl)cc2)CCN(C(C)CCn2cccn2)CC1 (stereo not given), which inhibition is on record?
A: 37.1% (active)

Q: With Cn1c(O)c(C(=Nc2ccc(F)cc2)c2ccccc2)c(=O)n(C)c1=O as the compound, how does the inhibition read?
A: 1.2%

Q: With O=C(C1CC(=O)N(C2CCCC2)C1)N1CCC2(CC1)OCCO2 (stereo not given) as the compound, how does the inhibition read?
A: -1.99%

Q: For CN1CCN(c2cc(N3CCNCC3)ccc2[N+](=O)[O-])CC1, which inhibition is on record?
A: 14.7%

Q: For c1ccc(C2NCc3ccccc3-n3cccc32)cc1 (stereo not given), which inhibition is on record?
A: 9.21%
